# Assay outcomes from PubChem.
# HepG2 viability: HepG2 cytotoxicity, counter-screen for TGF-b inhibitors | HepG2 CAGA-GFP viability, ATP luminescence, 18 h | Potency, µM (top dose mostly 46.1 µM), without a hit: top-dose activity change, negative = cytotoxicity, hits mostly cytotoxic | 0.76% of 410,000 active | AID 588856; further: potency means the concentration at half of the fitted maximal effect
#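 CellTiter-Glo luminescence gave cytotoxicity after 18 hours at 37 degrees C. The cells were HepG2 CAGA-GFP in 1% FBS DMEM, stimulated with 500 pg/mL TGF-beta after compound addition. %Activity was normalised to no-cell wells (complete cell-killing) and DMSO (no toxicity), and curves were fitted and classified.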
# TDP1 cell CPT: DT40-hTDP1 cell growth loss with CPT. chicken DT40 Tdp1-/-;hTDP1 cells + 20 nM CPT, ATP luminescence, 48 h. Potency, µM (top dose mostly 46.2 µM), without a hit: top-dose activity change, negative = growth inhibition, usual class: inhibitors. 12% of 420,000 active; further: potency means the concentration at half of the fitted maximal effect; on the % scale 0 is the no-effect control and ±100 the full control effect; nearly all actives have a fitted effect of over 55% in size
#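 Chicken DT40 Tdp1-/- cells stably complemented with human TDP1 were seeded at 400 cells/well in medium containing 20 nM camptothecin, exposed to pin-transferred compounds, and grown at 37 °C for at least 48 hr. Viability was read as ATP luminescence.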
# IL-1B inflam inh: inflammasome signaling inhibition, IL-1 beta readout. THP-1 LPS/ATP IL-1B secretion, AlphaLISA, 16 h; active compounds read low. activity change, % at 57.5 µM. 4.7% of 360,000 active; in the data active means activity change below about -50%; inconclusive means mostly about -30% to -49%; further: on the % scale 0 is the no-effect control and ±100 the full control effect
#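 THP-1 cells pretreated 1 hr with compounds (up to 57.5 uM final), then stimulated with LPS (250 ng/mL final) plus ATP (1.25 mM final); secreted IL-1B measured by AlphaLISA after 16 hr, decreased signal indicating inhibition.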
# TGFb SMAD3 inh: TGF-b pathway inhibition; HepG2 CAGA-GFP TGF-b/SMAD3 reporter, GFP fluorescence, 18 h; TGF-beta stimulated, 500 pg/mL final; Potency, µM (doses to about 46.1 µM), for inactives: top-dose activity, negative = inhibition, actives largely listed as inhibitors; 1.2% of 410,000 active; AID 588855; further: potency means the concentration at half of the fitted maximal effect; on the % scale 0 is the no-effect control and ±100 the full control effect; nearly all actives have a fitted effect of over 65% in size
#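 Inhibition of TGF-beta-driven CAGA-GFP reporter expression in HEPG2 cells is measured by cellular GFP fluorescence after 18 h stimulation with 500 pg/mL recombinant TGF-beta in 1% FBS medium at 37 degrees C.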
# DT40 TDP1 no CPT: qHTS for Inhibitors of human tyrosyl-DNA phosphodiesterase 1 (TDP1): qHTS in cells in absence of CPT; DT40 Tdp1-/- hTDP1 cells, no CPT, ATP luminescence, 48 h; Potency, µM (doses to about 46.2 µM), without a hit: at the highest dose activity change, negative = growth inhibition, most hits filed as inhibitors; 15% of 420,000 active; AID 686978, 2013; further: potency means the concentration at half of the fitted maximal effect; on the % scale 0 is the no-effect control and ±100 the full control effect; nearly all actives have a fitted effect of over 55% in size
#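 A cellular qHTS used chicken DT40 cells lacking endogenous Tdp1 but carrying stably transfected human TDP1. Compounds were applied without camptothecin, and cell growth kinetics were judged by ATP-dependent luminescence after ≥48 hr.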
# S-ASM inh: inhibitors of human secretory acid sphingomyelinase | AID 504937 | Potency, µM (doses to about 57.5 µM), without a hit: at the top dose activity change, negative = inhibition, most hits filed as inhibitors | placental ASM, HMU-PC fluorogenic substrate, 60 min | P17405 | 0.006% of 340,000 active; further: potency means the concentration at half of the fitted maximal effect
# Target sequence (P17405 47-631 limits assumed): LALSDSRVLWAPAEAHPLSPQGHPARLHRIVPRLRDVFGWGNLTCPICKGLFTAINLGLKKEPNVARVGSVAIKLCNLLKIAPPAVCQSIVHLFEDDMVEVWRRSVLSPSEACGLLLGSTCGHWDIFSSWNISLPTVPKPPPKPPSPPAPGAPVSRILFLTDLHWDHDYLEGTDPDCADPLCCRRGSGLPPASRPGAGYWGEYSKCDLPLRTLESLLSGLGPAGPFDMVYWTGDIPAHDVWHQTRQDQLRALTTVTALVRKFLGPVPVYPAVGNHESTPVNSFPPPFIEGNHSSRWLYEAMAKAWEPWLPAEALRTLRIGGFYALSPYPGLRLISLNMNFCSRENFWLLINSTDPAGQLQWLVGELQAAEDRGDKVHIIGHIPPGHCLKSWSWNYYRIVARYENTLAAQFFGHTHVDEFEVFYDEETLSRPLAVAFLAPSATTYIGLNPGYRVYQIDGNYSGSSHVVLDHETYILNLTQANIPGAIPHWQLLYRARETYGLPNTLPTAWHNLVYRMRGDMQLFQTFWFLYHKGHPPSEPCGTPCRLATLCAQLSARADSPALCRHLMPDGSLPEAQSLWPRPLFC
#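 Fluorogenic HMU-PC substrate (9 uM final) is turned over by placental ASM in 60 min at 37 C after a 10 min compound preincubation. Reaction ended by alkaline stop (pH 10), with fluorescence read at 386/447 nm.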
# Starred values were filed as active, the others as inactive; u = inconclusive; x = no result given. Sampled rows, rich in hits. Any-hit rate of the full collection: about 19%. Unless noted, the call rests on the fitted dose curve; in most records, active means well fitted curve in the direction sought with a large enough effect; inconclusive means small, poorly fitted or top-dose-only effect, or another doubt; inactive means no such curve, though single readings can be large; an effect the other way counts as inactive or inconclusive.
SMILES,HepG2 viability,TDP1 cell CPT,IL-1B inflam inh,TGFb SMAD3 inh,DT40 TDP1 no CPT,S-ASM inh
COc1ccc(-c2[nH]ncc2N=Nc2cc(C)cc(C)c2)cc1,-17%,0.21µM*,-92*,-29%,10µM*,-21%
CCCCOc1ccc(C(=O)N/C(=C/c2cccc([N+](=O)[O-])c2)C(=O)O)cc1,0%,-7%,-62*,2%,-26%,-1%
CCCCOC(=O)c1ccc(NC(=O)c2cc(-c3cccs3)on2)cc1,-13%,-29%,x,-1%,u,x
CSc1ccccc1C(=O)N1CCc2ccc(NC(=O)c3ccccn3)cc2C1,10µM*,13µM*,17,-10%,12µM*,x
Cc1ccc(C(=O)N2c3ccccc3N(Cc3ccccc3)C(=O)C2(C)C)cc1,-30%,15µM*,-68*,u,20µM*,-3%
Cc1cc(CNC(=O)COc2ccccc2)c2ccccc2n1,-7%,-25%,53,-13%,u,5%
CC1=C(C(=O)Nc2cccc(C(F)(F)F)c2)C(c2ccccc2)n2ncnc2N1 (stereo unspecified),-21%,-30%,x,-5%,-17%,x
COc1ccccc1CCn1cnc(Cc2cccc(F)c2)c1C(C)C,x,u,0,x,u,x
C=Cc1ccc(Cn2c(SCC(=O)N3CCN(c4ccc(F)cc4)CC3)nc3ccccc32)cc1,-56%,23µM*,x,u,u,x
CCOC(=O)C1=C(c2cccc(Oc3ccccc3)c2)NC(=S)NC1C (stereo unspecified),-16%,u,-19,u,23µM*,-3%
COc1ccc(CN2CCCC(C(=O)Nc3cccc(-n4cccn4)c3)C2)cc1 (stereo unspecified),-15%,u,u,8%,u,-1%
CC(C)(C)c1ccccc1NC(=O)Cn1c(=O)cnc2ccccc21,-2%,9%,-3,8%,2%,0%
CCn1nc(C)c(CN2CCc3c([nH]c4ccccc34)C2c2ccc(F)c(OC)c2)c1C (stereo unspecified),-28%,29µM*,-15,-26%,12µM*,8%
Cc1cc(C)cc(NC(c2cccc(Cl)c2)c2nnc(-c3ccccc3)o2)c1 (stereo unspecified),-18%,-27%,x,u,u,x
Cc1ccc(C(=O)Nc2cccc([N+](=O)[O-])c2)cc1S(=O)(=O)Nc1cccc(C(=O)O)c1,0%,u,13,0%,u,-23%
O=C(N/N=C/c1ccncc1)c1ccc(NS(=O)(=O)c2cccs2)cc1,3%,-8%,-14,-10%,4%,0%
Cc1ccccc1NC(=O)/C(C#N)=C\c1cc(C)n(-c2ccc(C(=O)O)cc2)c1C,-45%,-5%,-56*,23%,-11%,42%
COc1cccc(C(=O)Nc2c(C(=O)N3CCN(c4ccc(F)cc4)CC3)oc3ccccc23)c1,-5%,u,x,-8%,u,x
COCCN(C(=O)c1ccco1)c1nc(-c2ccc(OC)cc2)cs1,-4%,26µM*,24,9%,16µM*,x
CCS(=O)(=O)Nc1ccc(-c2nnc(SCC(=O)OC)o2)cc1,5%,-5%,-85*,11%,-47%,-2%
CNS(=O)(=O)c1cn(CC(=O)N2CCN(c3ccc(Cl)cc3)CC2)cc1S(=O)(=O)NC,-10%,15µM*,x,0%,13µM*,x
Cc1cccc(N)c1-c1c(C)cccc1N,1%,3%,11,3%,1%,2%
O=C1CC(N2CCN(C/C=C/c3ccccc3)CC2)C(=O)N1CCc1ccccc1 (stereo unspecified),-29%,18µM*,-26,u,21µM*,4%
